Screening results from PubChem.
Vif imaging: inhibitors of HIV Vif. HEK293T cells, Vif self-association by quenched fluorescence, imaging, 24 h. inhibition, % at 7.49 µM. actives 0.35% (n = 340,000). AID 602346; in the data active = inhibition above about 50%, passing the limit was not always enough
esBAF inh: blocks esBAF chromatin remodeling in mouse ES cells; Bmi1-luciferase knock-in reporter, 24 h; 100% = twice the neutral-well signal; reporter increase, % at 12.5 µM; actives 2% (n = 350,000); AID 602393; in the data active = activation above about 40%;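 also: a rise in the Bmi1 reporter signal indicates esBAF inhibition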
SKN-1 block: blocks SKN-1 activity in C. elegans | inhibition, % at 21.8 µM | actives 0.49% (n = 360,000) | C. elegans VP596 Pgst-4::GFP/RFP ratio, acrylamide-induced, 24 h;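 active = interference check ratio from 0.5 to 1.5 plus GFP to RFP signal ratio inhibition reaching or exceeding a fixed threshold, cut at about 30% in these data, passing the limit was not always enough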
NR3A LBD binder: modulates the human NR3A ligand-binding domain | NR3A LBD differential scanning fluorimetry, Tm shift; 0% = protein alone, 100% = glycine-bound protein | actives 2.5% (n = 340,000) | Tm shift relative to glycine control, % at 25 µM;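 active = melting temperature shift of at least 10% of the positive control shift, at one fixed dose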
SMARCA2 activ: SMARCA2 function activation, primary screen. MG213 cells, MMTV-luciferase reporter, dexamethasone, overnight. activation, % at 9.1 µM. actives 1% (n = 370,000). AID 652017; in the data active = activation above about 7.8%
NadD block: inhibitors of Staphylococcus aureus NadD; actives 0.78% (n = 360,000); purified NadD enzyme, colorimetric absorbance read-out; inhibition, % at 20 µM; in the data active = inhibition above about 26%
NadD inh conf: confirmation of Staphylococcus aureus NadD inhibitors; actives 13% (n = 2,000); purified S. aureus NadD, colorimetric enzyme assay; inhibition, % at 20 µM; shares compounds with NadD block; in the data active = inhibition mostly above about 42%, no sharp cut-off; inactive = mostly below about 42%
Of the large screens only hits and unclear results are named; the others gave an inactive call (follow-up assays come after a bar, where shown); ! = not confirmed by another sample. Shown are actives, neighbours in structure and some others; about 5.2% of the full set was active somewhere.

Cc1cc2cc(CNC(=O)Nc3ccc(Cl)c(Cl)c3)ccc2n1C	NadD block 30.6 | NadD inh conf inactive
COc1ccc(C(=O)Nc2ccc3nc4n(c(=O)c3c2)CCCCC4)cc1OC	none (no result: Vif imaging, NR3A LBD binder)
CC(C)C[C@@H](CN1CCCC1CN1C(=S)NC[C@@H]1Cc1ccccc1)N1C[C@H](Cc2ccccc2)N(CC2CCCCC2)C1=S (some centres undefined)	none (no result: Vif imaging, esBAF inh, NR3A LBD binder)
Cc1ccc(S(=O)(=O)N(C)C[C@@H]2Oc3ccc(NC(=O)CCC(F)(F)F)cc3C(=O)N([C@@H](C)CO)C[C@@H]2C)cc1	none (no result: Vif imaging, SKN-1 block, NR3A LBD binder, SMARCA2 activ, NadD block)
Cc1ccc(Cl)cc1Nc1nc(-c2sc(NC(=O)C(C)(C)C)nc2C)cs1	NadD block 33.6 | NadD inh conf inactive
Cc1cccc(C)c1-n1nnnc1C(c1ccnc2ccccc12)N(Cc1ccccc1)Cc1ccccc1 (centres undefined)	NadD block 32.5 (no result: Vif imaging, esBAF inh, NR3A LBD binder) | NadD inh conf inactive
C[C@@H]1CN([C@@H](C)CO)S(=O)(=O)c2ccc(C#CC3CC3)cc2O[C@@H]1CN(C)Cc1cccnc1	none (no result: Vif imaging, SKN-1 block, NR3A LBD binder, SMARCA2 activ, NadD block)
N#CC1=C(S)N(c2ccccc2)C(c2cccs2)NC1=O (centres undefined)	none
O=C(COc1ccc2c(c1)CCC2)NCc1ccccc1	none (no result: esBAF inh)
O=C(O)c1cccc(-n2cccc2/C=C2/NC(=O)N(c3ccc(Cl)cc3)C2=O)c1	NadD block 42.6 (no result: esBAF inh) | NadD inh conf 61.1
O=C(/C=C/c1ccco1)Oc1cc(Br)cc(/C=N/NC(=O)c2ccccc2O)c1	NR3A LBD binder 11, NadD block 38 (no result: esBAF inh) | NadD inh conf inactive
Cc1cccc(C(=O)N=c2c(C#N)cc3c(=O)n4cccc(C)c4nc3n2Cc2ccco2)c1	NadD block 42.0 | NadD inh conf inactive
CC(C)C(=O)Nc1ccc2c(c1)C(=O)N(C)[C@@H]1CC[C@H](CC(=O)NCCCN(C)C)O[C@@H]1CO2	none (no result: Vif imaging, SKN-1 block, NR3A LBD binder, SMARCA2 activ, NadD block)
COC(=O)c1c(NC(=O)C2SC(=NC3CCCCC3)C(C(N)=O)=C2N)sc2c1CCCC2 (centres undefined)	NadD block 38.0 (no result: esBAF inh) | NadD inh conf inactive
Cc1cccc(N2CC(C(=O)Nc3nnc(SCC(=O)Nc4nccs4)s3)CC2=O)c1 (centres undefined)	NadD block 62.3 (no result: esBAF inh) | NadD inh conf inactive
Oc1ccc(C[C@H]2CNC(=S)N2CC2CCCN2C[C@H](Cc2ccc(O)cc2)N2C[C@H](Cc3ccccc3)N(CC3CCCCC3)C2=S)cc1 (some centres undefined)	NR3A LBD binder 33, NadD block 51 | NadD inh conf 55
Nc1ccccc1Sc1nc2ccccc2[nH]1	NR3A LBD binder 10.2, SMARCA2 activ 9.2, NadD block 34.5 (no result: esBAF inh) | NadD inh conf inactive
C[C@@H]1CCCCO[C@H](CN(C)CC2CC2)[C@@H](C)CN([C@@H](C)CO)C(=O)c2cc(NS(=O)(=O)c3ccccc3)ccc2O1	none (no result: Vif imaging, SKN-1 block, NR3A LBD binder, SMARCA2 activ, NadD block)
O=C([C@H]1[C@H](CO)[C@H]2Cn3c(cccc3=O)[C@H]2N1C(=O)C1CCCCC1)N1CCOCC1	none (no result: Vif imaging, SKN-1 block, NR3A LBD binder, SMARCA2 activ, NadD block)
COc1cc(SC)ccc1C(=O)OCC(=O)NCCNC(=O)COC(=O)c1ccc(SC)cc1OC	none
Cc1ccc(C)c2nc3sc(C(=O)N4CCCc5ccccc54)c(N)c3cc12	NadD block 32.4 | NadD inh conf inactive
Cc1noc(C)c1NC(=O)Nc1ccc2c(c1)C(=O)N([C@H](C)CO)C[C@H](C)[C@H](CN(C)C(=O)Nc1ccc3c(c1)OCO3)OCCCC[C@@H](C)O2	none (no result: Vif imaging, SKN-1 block, NR3A LBD binder, SMARCA2 activ, NadD block)
NC(=S)NN=C1c2cc(Cl)ccc2-c2c1cc(Cl)cc2[N+](=O)[O-]	NR3A LBD binder 11.5, NadD block 35.2 (no result: SMARCA2 activ) | NadD inh conf inactive
CN(C)CC(=O)N1[C@@H]2c3ccc(-c4ccccc4)c(=O)n3C[C@H]1[C@H](CO)[C@H]2C(=O)N1CCN(C)CC1	none (no result: Vif imaging, SKN-1 block, NR3A LBD binder, SMARCA2 activ, NadD block)
C[C@H](CO)N1C[C@H](C)[C@H](CN(C)S(=O)(=O)c2cn(C)cn2)OCCCC[C@H](C)Oc2ccc(NS(=O)(=O)c3cn(C)cn3)cc2C1=O	none (no result: Vif imaging, SKN-1 block, NR3A LBD binder, SMARCA2 activ, NadD block)
NC(=S)NNc1cccc2cccnc12	NadD block 33.8 | NadD inh conf inactive
C[C@@H]1CN([C@H](C)CO)C(=O)CCCn2cc(nn2)CO[C@H]1CN(C)Cc1ccc(O)cc1	none (no result: Vif imaging, SKN-1 block, NR3A LBD binder, SMARCA2 activ, NadD block)
CCOc1cc(/C=C2\N=C(SC)SC2=O)cc([N+](=O)[O-])c1OC(C)=O	NadD block 46 (no result: SMARCA2 activ) | NadD inh conf inactive
Cc1ccc(OCc2cc(C(=O)NCC(C)(C)N3CCOCC3)no2)cc1C	none (no result: Vif imaging, esBAF inh)
O=[N+]([O-])c1ccc(N/N=C/c2sc(N3CCOCC3)nc2-c2ccccc2)c(S(=O)(=O)Nc2ccccc2Cl)c1	NadD block 74.8 (no result: esBAF inh) | NadD inh conf inactive
O=C(Cc1ccccc1)N[C@H]1CC[C@H](CC(=O)N2CCCCC2)O[C@@H]1CO	none (no result: Vif imaging, SKN-1 block, NR3A LBD binder, SMARCA2 activ, NadD block)
S=c1[nH]nc(-c2cc(-c3ccccc3)n[nH]2)n1/N=C/C(Br)=C/c1ccccc1	NR3A LBD binder 17, NadD block 62 (no result: esBAF inh) | NadD inh conf inactive
CO[C@H]1CN(C)C(=O)c2ccc(NC(=O)C3CC3)cc2OC[C@H](C)N(C(=O)c2ccncc2)C[C@H]1C	none (no result: Vif imaging, SKN-1 block, NR3A LBD binder, SMARCA2 activ, NadD block)
COc1ccccc1Oc1coc2cc(O)ccc2c1=O	none
Cc1cccc(N2CC(C(=O)Nc3nnc(SCc4cccnc4)s3)CC2=O)c1 (centres undefined)	none
Cc1ccc(C(=O)Nc2ccc3c(c2)C(=O)N(C)C3=O)c(C)c1	none
Cc1nonc1CN(C)C(=O)c1cc(COc2ccc(F)cc2Cl)on1	none
O=C(/C=C/c1ccco1)Nc1ccc(N2CCCC2)cc1	NadD block 36.5 (no result: esBAF inh) | NadD inh conf inactive
O=C1N[C@@H](Cc2ccccc2)C(=O)N2[C@H]1C[C@]1([C@]34C[C@H]5C(=O)N[C@@H](Cc6ccccc6)C(=O)N5[C@H]3N(S(=O)(=O)c3ccccc3)c3ccccc34)c3ccccc3N(S(=O)(=O)c3ccccc3)[C@H]21	NadD block 38 | NadD inh conf inactive
CO[C@H](CN(C)S(=O)(=O)c1cccc(Cl)c1)[C@H](C)CN([C@@H](C)CO)S(=O)(=O)c1cccc(Cl)c1	none (no result: Vif imaging, SKN-1 block, NR3A LBD binder, SMARCA2 activ, NadD block)
CCOC(=O)Cc1csc(NC(=O)c2sc3nc4c(C)cc(C)cc4cc3c2N)n1	NadD block 40.4 | NadD inh conf inactive
C[C@H]1CN([C@@H](C)CO)C(=O)c2c(c3ccccc3n2C)-c2ccccc2CO[C@@H]1CN(C)S(C)(=O)=O	none (no result: Vif imaging, SKN-1 block, NR3A LBD binder, SMARCA2 activ, NadD block)
c1ccc(CN(Cc2ccccc2)C(c2ccnc3ccccc23)c2nnnn2-c2ccc3c(c2)OCCO3)cc1 (centres undefined)	NadD block 40.3 (no result: Vif imaging, esBAF inh, NR3A LBD binder) | NadD inh conf inactive
COc1ccccc1/C=C/C=N/n1c(-c2cc(-c3ccccc3)n[nH]2)n[nH]c1=S	NadD block 36 (no result: esBAF inh) | NadD inh conf inactive
CCCNC(=O)N1C[C@H]2[C@@H](c3ccccc31)[C@@H](CO)N2Cc1ccc2c(c1)OCO2	none (no result: Vif imaging, SKN-1 block, NR3A LBD binder, SMARCA2 activ, NadD block)
COc1ccc(-c2nn(-c3ccccc3)cc2/C=N/NC(=O)c2cccc(S(=O)(=O)Nc3ccccc3Cl)c2)cc1	NR3A LBD binder 22, NadD block 42 (no result: esBAF inh) | NadD inh conf inactive
